Laboratory results: the supplement of paper PMC8728848
The sample as a whole holds a higher share of the strongest signals than the screen did.

What was measured:
Assay in all cases: glycan array binding signal (z-score within array); higher = stronger binding
Settings in all cases: glycan notation: IUPAC condensed, linker removed
[1] = target: Fuc(a1-2)Gal(b1-4)GlcNAc(b1-2)Man(a1-3)[Fuc(a1-2)Gal(b1-4)GlcNAc(b1-2)Man(a1-6)]Man(b1-4)GlcNAc(b1-4)GlcNAc
Procedure, shortened: (§1)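 Negative Z-scores can be read as non-binding. The Z-score is calculated within each array and then averaged across arrays of one protein sequence at different concentrations or buffers and across linkers. Arrays, 3228 in all, were curated from the Consortium for Functional Glycomics database and kept only where the protein sequence was available.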

[2] = target: Fuc(a1-2)Gal6S(b1-4)Glc6S
Procedure, shortened: as §1

[3] = target: Fuc(a1-2)[Gal(a1-4)]Gal(b1-4)GlcNAc
Procedure, shortened: as §1

[4] = target: Fuc(a1-3)[Gal3S(b1-4)]Glc6S
Procedure, shortened: as §1

[5] = target: Fuc(a1-3)[Gal3S(b1-4)]GlcNAc6S
Procedure, shortened: as §1

[6] = target: Fuc(a1-3)[GalNAc(b1-4)]GlcNAc
Procedure, shortened: as §1

Fuc(a1-4)GlcNAc = target: Fuc(a1-4)GlcNAc
Procedure, shortened: as §1

[7] = target: Gal(a1-3)Gal(b1-4)[Fuc(a1-3)]GlcNAc
Procedure, shortened: as §1

Gal(b1-3)Gal = target: Gal(b1-3)Gal
Procedure, shortened: as §1

[8] = target: Gal(b1-3)GalNAc(b1-4)Gal(b1-4)Glc
Procedure, shortened: as §1

[9] = target: Gal(b1-3)GlcNAc(b1-2)Man(a1-3)[Gal(b1-3)GlcNAc(b1-2)Man(a1-6)]Man(b1-4)GlcNAc(b1-4)[Fuc(a1-6)]GlcNAc
Procedure, shortened: as §1

[10] = target: Gal(b1-3)GlcNAc(b1-3)Gal(b1-4)Glc
Procedure, shortened: as §1

[11] = target: Gal(b1-3)[Fuc(a1-4)]GlcNAc(b1-3)Gal(b1-4)GlcNAc
Procedure, shortened: as §1

[12] = target: Gal(b1-4)GalNAc(a1-3)[Fuc(a1-2)]Gal(b1-4)GlcNAc
Procedure, shortened: as §1

[13] = target: Gal(b1-4)GlcNAc(b1-6)Gal(b1-4)GlcNAc
Procedure, shortened: as §1

Gal3S(b1-3)GlcNAc = target: Gal3S(b1-3)GlcNAc
Procedure, shortened: as §1

Gal3S(b1-4)Glc6S = target: Gal3S(b1-4)Glc6S
Procedure, shortened: as §1

[14] = target: Gal3S(b1-4)[Fuc(a1-3)]Glc
Procedure, shortened: as §1

Gal3S4S(b1-4)GlcNAc = target: Gal3S4S(b1-4)GlcNAc
Procedure, shortened: as §1

Gal3S6S(b1-4)GlcNAc6S = target: Gal3S6S(b1-4)GlcNAc6S
Procedure, shortened: as §1

Glc(a1-4)Glc = target: Glc(a1-4)Glc
Procedure, shortened: as §1

Glc(a1-6)Glc(a1-6)Glc = target: Glc(a1-6)Glc(a1-6)Glc
Procedure, shortened: as §1

GlcA(b1-3)Gal = target: GlcA(b1-3)Gal
Procedure, shortened: as §1

[15] = target: GlcNAc(b1-3)Gal(b1-4)GlcNAc(b1-3)Gal(b1-4)GlcNAc
Procedure, shortened: as §1

GlcNAc(b1-4)GlcNAc = target: GlcNAc(b1-4)GlcNAc
Procedure, shortened: as §1

[16] = target: GlcNAc(b1-4)GlcNAc(b1-4)GlcNAc
Procedure, shortened: as §1

[17] = target: GlcNAc(b1-6)Gal(b1-4)GlcNAc
Procedure, shortened: as §1

[18] = target: Man(a1-2)Man(a1-2)Man(a1-6)[Man(a1-3)]Man
Procedure, shortened: as §1

[19] = target: Neu5Ac(a2-3)Gal(b1-3)GalNAc
Procedure, shortened: as §1

[20] = target: Neu5Ac(a2-3)Gal(b1-3)GalNAc(b1-4)[Neu5Ac(a2-3)]Gal(b1-4)Glc
Procedure, shortened: as §1

[21] = target: Neu5Ac(a2-3)Gal(b1-3)GalNAc6S
Procedure, shortened: as §1

[22] = target: Neu5Ac(a2-3)Gal(b1-3)GlcNAc
Procedure, shortened: as §1

[23] = target: Neu5Ac(a2-3)Gal(b1-3)[Fuc(a1-4)]GlcNAc(b1-3)Gal(b1-3)[Fuc(a1-4)]GlcNAc
Procedure, shortened: as §1

[24] = target: Neu5Ac(a2-3)Gal(b1-4)GlcNAc(b1-2)Man(a1-3)[Neu5Ac(a2-6)Gal(b1-4)GlcNAc(b1-2)Man(a1-6)]Man(b1-4)GlcNAc(b1-4)GlcNAc
Procedure, shortened: as §1

Neu5Ac(a2-6)Gal(b1-4)Glc = target: Neu5Ac(a2-6)Gal(b1-4)Glc
Procedure, shortened: as §1

[25] = target: Neu5Ac(a2-6)Gal(b1-4)GlcNAc(b1-2)Man(a1-3)[GlcNAc(b1-2)Man(b1-4)GlcNAc(b1-2)Man(a1-6)]Man(b1-4)GlcNAc(b1-4)GlcNAc
Procedure, shortened: as §1

[26] = target: Neu5Ac(a2-6)Gal(b1-4)GlcNAc(b1-2)Man(a1-3)[Man(a1-6)]Man(b1-4)GlcNAc(b1-4)GlcNAc
Procedure, shortened: as §1

[27] = target: Neu5Ac(a2-6)Gal(b1-4)GlcNAc(b1-3)Gal(b1-4)GlcNAc
Procedure, shortened: as §1

[28] = target: Neu5Ac(a2-8)Neu5Ac(a2-3)[GalNAc(b1-4)]Gal(b1-4)Glc
Procedure, shortened: as §1

Neu5Gc(a2-3)Gal(b1-4)Glc = target: Neu5Gc(a2-3)Gal(b1-4)Glc
Procedure, shortened: as §1

B1: Beta-Defensin 3 (Homo sapiens), P81534 (peptide)
chain: GIINTLQKYYCRVRGGRCAVLSCLPKEEQIGKCSTRGRKCCRRKK
For B1, the “glycan array binding signal (z-score)” value [1] was -0.692, the “glycan array binding signal (z-score)” value [2] was 5.67 and the “glycan array binding signal (z-score)” value [3] was -0.449. The “glycan array binding signal (z-score)” value [4] was 3.57, the “glycan array binding signal (z-score)” value [5] was 8.21 and the “glycan array binding signal (z-score)” value [6] was -0.467. For the same binder, the “glycan array binding signal (z-score)” value (Fuc(a1-4)GlcNAc) was -0.369, the “glycan array binding signal (z-score)” value [7] was -0.233 and the “glycan array binding signal (z-score)” value (Gal(b1-3)Gal) was 0.134. The “glycan array binding signal (z-score)” value [8] was -0.315, the “glycan array binding signal (z-score)” value [9] was -0.62 and the “glycan array binding signal (z-score)” value [10] was -0.348. For the same binder, the “glycan array binding signal (z-score)” value [11] was -0.493, the “glycan array binding signal (z-score)” value [12] was -0.395 and the “glycan array binding signal (z-score)” value [13] was -0.485. For the same binder, the “glycan array binding signal (z-score)” value (Gal3S(b1-3)GlcNAc) was 0.98, the “glycan array binding signal (z-score)” value (Gal3S(b1-4)Glc6S) was 4.37 and the “glycan array binding signal (z-score)” value [14] was 0.062. The “glycan array binding signal (z-score)” value (Gal3S4S(b1-4)GlcNAc) was 4.31, the “glycan array binding signal (z-score)” value (Gal3S6S(b1-4)GlcNAc6S) was 3.11 and the “glycan array binding signal (z-score)” value (Glc(a1-4)Glc) was 0.053. The “glycan array binding signal (z-score)” value (Glc(a1-6)Glc(a1-6)Glc) was -0.18, the “glycan array binding signal (z-score)” value (GlcA(b1-3)Gal) was 1.72 and the “glycan array binding signal (z-score)” value [15] was -0.356. For the same binder, the “glycan array binding signal (z-score)” value (GlcNAc(b1-4)GlcNAc) was -0.569, the “glycan array binding signal (z-score)” value [16] was -0.463 and the “glycan array binding signal (z-score)” value [17] was -0.369. For the same binder, the “glycan array binding signal (z-score)” value [18] was -0.442, the “glycan array binding signal (z-score)” value [19] was -0.221 and the “glycan array binding signal (z-score)” value [20] was -0.555. For the same binder, the “glycan array binding signal (z-score)” value [21] was 1.18, the “glycan array binding signal (z-score)” value [22] was -0.304 and the “glycan array binding signal (z-score)” value [23] was -0.364. For the same binder, the “glycan array binding signal (z-score)” value [24] was -0.484, the “glycan array binding signal (z-score)” value (Neu5Ac(a2-6)Gal(b1-4)Glc) was -0.294 and the “glycan array binding signal (z-score)” value [25] was -0.583. For the same binder, the “glycan array binding signal (z-score)” value [26] was -0.313, the “glycan array binding signal (z-score)” value [27] was -0.64 and the “glycan array binding signal (z-score)” value [28] was -0.591. For the same binder, the “glycan array binding signal (z-score)” value (Neu5Gc(a2-3)Gal(b1-4)Glc) was -0.025.
